Inconclusive results are not listed. Entries that show only a call come without a potency. A structure can be active in one record and inactive in another. Activity calls are given as the source filed them. The call rests on the fitted dose curve; in most records, active means well fitted activation curve with a large enough effect in the repeat runs; inconclusive means weak or mixed curves; inactive means flat fitted curve, though single readings scatter.
Potency means the concentration at half of the fitted maximal effect.

The nature of the experiment: A CellTox Green Cytotoxicity Assay to monitor cytotoxicity in HEK293 cells - 40 hour (AID 1224871). Further: nearly all actives have a fitted effect of over 45% in size. Particulars: CellTox Green fluorescence; series mostly up to 76.8 µM. The source says: National Center for Advancing Translational Sciences [NCATS]
NIH Chemical Genomics Center [NCGC]
U.S. Environmental Protection Agency [EPA]
National Institutes of Environmental Health Sciences [NIEHS]
National Toxicology Program [NTP]
Cell-based models are critical for drug discovery. Determining the natural cytotoxic effects resulting from test compounds is an essential research activity. A CellTox Green Cytotoxicity Assay to monitor cytotoxicity in real time of continues cell culture during 40 hours of the compound treatment was used to screen Tox21 10K library compounds in Hek293 cells. CellTox Green Cytotoxicity Assay is a nonlytic, homogeneous, biofluorescent method to measure cytotoxicity in cell culture after experimental manipulation. The assay system uses a proprietary asymmetric cyanine dye that is excluded from viable cells but preferentially stains the dead cell's DNA. […] Viable cells produce no appreciable increases in fluorescence. Therefore, the fluorescence signal produced by the binding interaction with dead cell DNA is proportional to cytotoxicity.
The mixture of Hek293 cell suspension and reagents were dispensed at 600cells/6 ul/well in 1536-well tissue culture treated black solid bottom plates using a Multidrop dispenser. After the assay plates were incubated at a 37 C/5% CO2 incubator for 5 hours, 23 nL of compounds dissolved in DMSO, positive and negative controls was transferred to the assay plate by a pintool work station. The plates were incubated at 37 C for 40 hours. The fluorescence intensity were measured at 0h, 8h, 16h, 24h, 32h and 40h time points using ViewLux plate reader during compound treatment.
Take `CCC(=O)O`: the Potency result is “inactive”.
For the compound `S=c1nc[nH]c2nc[nH]c12`, the Potency result was “inactive”.
Consider `C=C(C)C(=O)OCCCCCC`, for which the Potency result was “inactive”.
Turning to `OC[C@@H](O)[C@H](O)[C@H](O)[C@@H](O)CO`, the Potency entry is “inactive”.
On to `Nc1c(S(=O)(=O)O)cc(Br)c2c1C(=O)c1ccccc1C2=O`, for which the Potency result is “inactive”.
Take `O=C1CCCCC1`: the Potency result was “inactive”.
As for `O=C(c1ccc(O)cc1)c1ccc(O)cc1O`, the entry is “inactive”; as for `O=[N+]([O-])c1cccc(Cl)c1`, “inactive”.
For the compound `CCOC(=O)/C=C\C(=O)OCC`, the Potency entry was “inactive”.
Turning to `Clc1cc(Cl)c(Cl)cc1Cl`, the Potency entry is “inactive”.
Take `CCCCNC(N)=O`: the Potency result was “inactive”.
For `CC1COc2ccccc2N1C(=O)C(Cl)Cl` (stereo not given), the Potency entry was “inactive”.
To `C[C@@H]1O[C@@H](OC[C@H]2O[C@@H](Oc3c(-c4ccc(O)c(O)c4)oc4cc(O)cc(O)c4c3=O)[C@H](O)[C@@H](O)[C@@H]2O)[C@H](O)[C@H](O)[C@H]1O` belongs “inactive”; to `OCCOCCOCCOCCO`, “inactive”; to `Cc1cc(=O)[nH]c(C(C)C)n1`, “inactive”.
To `CC(C)Cc1ccccc1` belongs “inactive”; to `OCC#CCO`, “inactive”; to `CCCCC(CC)COC(C)=O` (stereo not given), “inactive”.
As for `C/C=C(C)/C=C/C=C(C)C`, the Potency result is “inactive”.
As to `CCCCC(CC)COC(=O)/C=C\C(=O)OCC(CC)CCCC` (stereo not given), the Potency entry is “inactive”.
For `O=[N+]([O-])C(CO)(CO)CO`, the Potency result was “inactive”.
On to `NCCNCCNCCNCCN`, for which the Potency result was “inactive”.
In the case of `CCc1ccccc1O`, the Potency was 54.7 µM (active) and inactive.
For `CC[Si](OC(C)=O)(OC(C)=O)OC(C)=O`, the Potency result is “inactive”.
To `CC(=O)CCc1ccccc1` belongs “inactive”; to `Oc1c(Cl)cc(Cl)c(Cl)c1Cl`, “inactive”; to `Cc1ccc(N)c(S(=O)(=O)O)c1`, “inactive”.
Take `NC(=O)/N=N/C(N)=O`: the Potency result was “inactive”.
On to `CCOC(=O)C1OC1c1ccccc1` (stereo not given), for which the Potency entry was “inactive”.
For `O=Nc1ccc(O)cc1`, the Potency entry is “inactive”.
As for `C=C1C2CCC(C2)C1(C)C` (stereo not given), the entry is “inactive”.
To `O=[N+]([O-])c1cc(N(CCO)CCO)ccc1NCCO` belongs “inactive”; to `CCCCCCCCCC(=O)O`, “inactive”.
As for `O=C(O)c1cc(-c2ccccc2)nc2ccccc12`, the entry is “inactive”.
Regarding `OC[C@@H](O)[C@@H](O)[C@H](O)[C@@H](O)CO`, the Potency entry was “inactive”.
Consider `Cc1cc(NS(=O)(=O)c2ccc(N)cc2)no1`, for which the Potency entry is “inactive”.
With `CN(CCOc1ccc(CC2SC(=O)NC2=O)cc1)c1ccccn1` (stereo not given), the Potency entry was “inactive”.
Take `O=C(c1cc(O)c(O)c(O)c1)c1ccc(O)c(O)c1O`: the Potency entry was “inactive”.
To `OC1CCCC1` belongs “inactive”.
In the case of `Cn1c([N+](=O)[O-])cnc1COC(N)=O`, the Potency result was “inactive”.
